Experimental data as given in PubChem BioAssay (NCI).
This is part of a sample that, as a whole, favours compounds with a hit. Of some 83,000 tested, about 20% had one in any assay.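 Cell lines were cultured in 96-well plates, exposed to a single compound concentration, and assessed for percent growth 48 hours later.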 Values without a mark were called inactive. Calls of active or inactive are those of the source. How the source made its calls: active means growth percent below 10; inactive means the rest.

Assays:
Experiment in all cases: NCI-60 one-dose screen, 48 h (100 = growth as untreated, 0 = no growth, -100 = all killed)
Settings in all cases: 10 µM
HT29 colon = system: HT29 colon
SNB-75 CNS = system: SNB-75 CNS
SNB-19 CNS = system: SNB-19 CNS
U251 CNS = system: U251 CNS
PC-3 prostate = system: PC-3 prostate
SK-MEL-5 melanoma = system: SK-MEL-5 melanoma
UACC-62 melanoma = system: UACC-62 melanoma
LOX IMVI melanoma = system: LOX IMVI melanoma
SK-MEL-28 melanoma = system: SK-MEL-28 melanoma
SK-MEL-2 melanoma = system: SK-MEL-2 melanoma
EKVX NSCLC = system: EKVX NSCLC
SN12C renal = system: SN12C renal
UO-31 renal = system: UO-31 renal
TK-10 renal = system: TK-10 renal
ACHN renal = system: ACHN renal
CAKI-1 renal = system: CAKI-1 renal
A498 renal = system: A498 renal
CCRF-CEM leukemia = system: CCRF-CEM leukemia
MOLT-4 leukemia = system: MOLT-4 leukemia
SR leukemia = system: SR leukemia

SMILES	growth (HT29 colon)	growth (SNB-75 CNS)	growth (SNB-19 CNS)	growth (U251 CNS)	growth (PC-3 prostate)	growth (SK-MEL-5 melanoma)	growth (UACC-62 melanoma)	growth (LOX IMVI melanoma)	growth (SK-MEL-28 melanoma)	growth (SK-MEL-2 melanoma)	growth (EKVX NSCLC)	growth (SN12C renal)	growth (UO-31 renal)	growth (TK-10 renal)	growth (ACHN renal)	growth (CAKI-1 renal)	growth (A498 renal)	growth (CCRF-CEM leukemia)	growth (MOLT-4 leukemia)	growth (SR leukemia)
COc1cc(NC(=O)CSc2nc3ccccc3c(=O)n2CCc2ccccc2)cc(OC)c1OC	15.4%	-26.7% (active)	27%	-12.5% (active)	41.8%	-41.9% (active)	25.3%	30.6%	37.5%	-2.19% (active)	65.3%	25.9%	-63.2% (active)	-2.38% (active)	-41.6% (active)	45.4%	-21.8% (active)			
CCN(CC)CCOc1nc2ccc(OC)cc2c2c1-c1ccc(OC)cc1C2=O	-61.4% (active)	-1.45% (active)	33.5%	-87.9% (active)	-0.151% (active)	-36.1% (active)	36%	-74.6% (active)	-12.6% (active)	20.8%	25.2%	29.3%	-44.4% (active)	8.74% (active)	-93% (active)	-4.67% (active)	25.4%	5.22% (active)	3.68% (active)	-14.8% (active)
O=C(Nc1cccc(Br)c1)c1cc(=O)[nH]c2ccccc12	107%	70.6%	97.9%	91.5%	79.2%	95.5%	80.9%	89.3%	107%	56.6%	87.1%	99.7%	97.9%	109%	98.5%	76.6%	111%	84.9%	96.1%	81%
COc1ccc(-c2ccc3cc(C(=O)Nc4ccc(O)c(C(=O)/C=C/c5cc(OC)c(OC)c(OC)c5)c4)ccc3c2)cc1	95.3%	94%	96.1%	92.6%	65.5%	72.6%	71.1%	81.3%	106%	99.5%	101%	92.6%	59.6%	100%	96.3%	86.6%	91.2%	53.8%	69.6%	60.3%
CN1CCCNc2c(c(=O)c2=O)NCCCN(C)CCCNc2c(c(=O)c2=O)NCCCN(C)CCCNc2c(c(=O)c2=O)NCCCN(C)CCCNc2c(c(=O)c2=O)NCCCN(C)CCCNc2c(c(=O)c2=O)NCCCN(C)CCCNc2c(c(=O)c2=O)NCCCN(C)CCCNc2c(c(=O)c2=O)NCCC1	59.3%	84.3%	40.5%	15.2%	77.5%	39.6%	43.7%	58.1%	22.6%	76.6%	61.7%	33.3%	17.2%	27.1%	43.3%	54.1%	72.5%			
N=C1c2nc3n(c2C(=O)c2nc4n(c21)CCCC4)CCCC3	-13.7% (active)	-97% (active)	30%	50.7%	90.6%	-98% (active)	-85.1% (active)	-68% (active)	-67.2% (active)	82.7%	95.6%	-86.1% (active)	46.9%	128%	69.4%	88.8%	52.1%	92.9%	85.4%	69.5%
COc1ccc2c(c1)-c1c(c3cc(OC)ccc3n(CCN(C)C)c1=O)C2=O	-63.4% (active)	-3.22% (active)	32.4%	20.3%	21.5%	11.7%	36.9%	-67.9% (active)	41.3%	14.4%	34.5%	24.6%	-24.7% (active)	-2.26% (active)	8.27% (active)	1.94% (active)	48.6%	3.78% (active)	1.5% (active)	-12.4% (active)
O=C(Nc1nc2ccc(F)cc2s1)c1cc(-c2ccc(F)cc2)n2nc(-c3ccccc3)cc2n1	92.7%	70.7%	88%	102%	84.2%	68.3%	66.3%	85.9%	58.1%	111%	84.1%	87.5%	98.2%	113%	107%	85.6%	124%	74.5%	99.7%	35%
O=C1C(c2ccccc2)C2C=CC(C2)N1O (stereo not drawn)	97.9%	107%	106%	109%	98.2%	106%	101%	99.6%	118%	103%	101%	102%	68%	101%	107%	106%		82.6%	92.5%	105%
CC[C@H]1CCC/C=C/[C@@H]2C[C@H](O)C[C@H]2[C@H](O)/C=C/C(=O)O1	-56.8% (active)	27.5%	29.7%	15.7%	13.6%	-99.6% (active)	-0.469% (active)	-93.5% (active)	-0.327% (active)	-48.1% (active)	-1.36% (active)	3.46% (active)	-9.94% (active)	-48% (active)	0.373% (active)	-0.599% (active)	-45.3% (active)	7.71% (active)	0.81% (active)	2.29% (active)
CCN1CCC2(CC1)OC(c1ccccc1)C(c1ccccc1)O2 (stereo not drawn)	96%	88.2%	112%	109%	89.1%	105%	115%	90.8%	107%	105%	107%	110%	87.2%	103%	109%	111%	98.9%	91.7%	96.5%	96.9%
CCn1cc(C(=O)O)c(=O)c2cnc(N3CCCC3)nc21	111%	88.1%	105%	103%	102%	102%	108%	99.3%	113%	97.7%	93.7%	110%	74.8%	116%	100%	85.8%	87.6%		108%	110%
COc1cc(Cc2cc(-c3ccc(Cl)cc3)n[nH]c2=O)ccc1O	110%	70.8%	86.2%	108%	105%	80.7%	96.4%	115%	122%	117%	-26% (active)	98%	83.9%	157%	109%	132%	104%		-59.9% (active)	-35.7% (active)
O=C1c2ccc3c4c(ccc(c24)C(=O)N1CCNCc1ccccc1)C(=O)N(CCNCc1ccccc1)C3=O	-16.5% (active)	105%	8.03% (active)	-46.3% (active)	28.3%	-97.9% (active)	-31.6% (active)	-47.9% (active)	6% (active)	119%	-65.6% (active)	-47.3% (active)	-59% (active)	63.4%	85.4%	-56.2% (active)		-6.55% (active)	-9.12% (active)	-8.22% (active)
ClCCOCCn1cnc2c(Cl)nc(Cl)nc21	36.6%	57.1%	88.2%	67.3%	35.2%	52.3%	45.1%	-13.9% (active)	72.8%	67.6%	92.4%	63.3%	88%	92.7%	81.3%	-4.35% (active)	93.1%		79.8%	41.5%
CCN(CC)CCNc1ccc(CO)c2oc3cc(Cl)ccc3c(=O)c12	52.8%	69.7%	97%	79.7%	77.4%	53.9%	73.1%	70.5%	97.8%	128%	88.7%	76.3%	54.4%	82.7%	60.9%	87.3%	50.9%		62.3%	50.1%
